# Assays:
# Details in all cases: concentration: 1 μM, replicates: in singlicate; n = 1
# CSNK2A1 = system: CSNK2A1
# CSNK2A2 = system: CSNK2A2
# CTK = system: T1, CTK
# T1 construct: gene MATK
# DAPK1 = system: DAPK1
# DAPK2 = system: DAPK2
# DAPK3 = system: DAPK3
# DCAMKL1 = system: T2, DCAMKL1
# T2 construct: gene DCLK1
# DCAMKL2 = system: T3, DCAMKL2
# T3 construct: gene DCLK2
# DCAMKL3 = system: T4, DCAMKL3
# T4 construct: gene DCLK3
# DDR1 = system: DDR1
# DDR2 = system: DDR2
# DLK = system: T5, DLK
# T5 construct: gene MAP3K12
# DMPK2 = system: T6, DMPK2
# T6 construct: gene CDC42BPG
# DMPK = system: DMPK
# DRAK1 = system: T7, DRAK1
# T7 construct: gene STK17A
# DRAK2 = system: T8, DRAK2
# T8 construct: gene STK17B
# DYRK1A = system: DYRK1A
# DYRK1B = system: DYRK1B
# DYRK2 = system: DYRK2
# EGFR = system: EGFR
# 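Also: KINOMEscan kinase panel screen.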
Structure (SMILES),%Inh (CSNK2A1) [%],%Inh (CSNK2A2) [%],%Inh (CTK) [%],%Inh (DAPK1) [%],%Inh (DAPK2) [%],%Inh (DAPK3) [%],%Inh (DCAMKL1) [%],%Inh (DCAMKL2) [%],%Inh (DCAMKL3) [%],%Inh (DDR1) [%],%Inh (DDR2) [%],%Inh (DLK) [%],%Inh (DMPK2) [%],%Inh (DMPK) [%],%Inh (DRAK1) [%],%Inh (DRAK2) [%],%Inh (DYRK1A) [%],%Inh (DYRK1B) [%],%Inh (DYRK2) [%],%Inh (EGFR) [%]
COc1ccc(-c2oc3ncnc(N)c3c2-c2ccc(OC)cc2)cc1 [SB-589132],30,40,0,0,0,37,14,7,36,94.6,70,52,2,0,4,0,15,0,18,0
CS(=O)(=O)CCNCc1nc(-c2ccc3ncnc(Nc4ccc(OCc5cccc(F)c5)c(Cl)c4)c3c2)cs1.Cl [GW583340],2,17,0,25,0,6,16,0,0,4,20,2,0,0,7,17,12,20,16,99.9
O=C(c1ccc(-c2cc(-c3c[nH]nc3-c3ccccn3)ccn2)cc1)N1CCCC1 [GW792479],0,0,0,0,33,85,19,10,0,0,24,0,0,0,0,10,0,0,0,27
CC(C)(C)c1ccc(-n2cnc3c(N)ncnc32)cc1 [SKF-97263],18,0,0,0,0,0,0,12,0,27,13,0,0,0,85,5,15,21,3,38
Clc1cc(Nc2ncnc3cc[nH]c23)ccc1OCc1ccccn1,41,31,56,25,0,0,26,21,6,14,0,40,0,9,48,20,0,17,17,99.9
Cn1ccc2ncnc(Oc3ccc(NC(=O)Nc4cccnc4)c(Cl)c3)c21,0,19,21,7,0,0,11,0,0,99.3,90.7,0,0,0,8,2,0,33,14,20
Fc1ccc(Nc2nccc(-c3c(-c4ccc(Cl)cc4)nn4ncccc34)n2)cc1F [GW829058],0,24,30,1,0,8,25,11,0,87,18,20,0,21,5,0,0,11,40,24
Cc1ccc(NC(=O)c2cccc(C#N)c2)cc1-c1ccc(C(=O)Nc2ccncc2)cc1 [GSK1398463],0,9,19,0,0,6,19,15,0,100,82,0,6,0,0,1,31,19,19,36
CNc1nccc(-c2c(-c3ccc(F)cc3)ncn2CCCN2CCOCC2)n1 [SB-222516],6,5,0,0,0,15,8,0,19,0,0,1,93,7,12,15,6,48,15,10
Nc1nc(-c2cccnc2)c(-c2ccnc3ccccc23)s1 [GW684083],2,1,0,0,0,0,18,4,14,0,43,60,0,0,32,0,20,0,9,0
CN1CCC(n2cnc(-c3ccc(F)cc3)c2-c2ccnc(NC3CCNCC3)n2)CC1 [SB-229482],12,21,9,14,15,0,0,16,16,0,0,0,18,22,0,0,0,23,6,17
FC(F)(F)c1ccc(-c2cc(-c3c[nH]nc3-c3ccccn3)ccn2)cc1 [GW599550],0,30,0,9,16,99.2,10,16,0,0,17,41,0,4,10,0,10,23,0,18
Fc1ccc(-c2ncn(CCCNCc3ccccc3)c2-c2ccncc2)cc1,22,27,25,23,11,16,0,2,15,18,3,0,55,3,0,0,22,22,10,17
Cc1ccc(C)c(NC(=O)NCCNc2ccnc(Nc3ccc(F)cc3)n2)c1 [GSK1379878],5,0,0,0,0,11,19,0,0,1,15,38,0,0,5,3,0,1,3,10
Clc1ccc(-c2cc(-c3c[nH]nc3-c3ccccn3)ccn2)cc1 [GW681251],0,21,0,0,0,30,0,0,0,73,7,92.9,0,0,0,0,11,0,0,24
Cl.c1ccc(Cn2ccc3cc(Nc4ncnc5ccccc45)ccc32)cc1 [GW275568],4,19,0,21,7,30,22,10,2,8,16,6,5,0,0,0,4,0,9,100

Structure (SMILES),%Inh (CSNK2A1) [%],%Inh (CSNK2A2) [%],%Inh (CTK) [%],%Inh (DAPK1) [%],%Inh (DAPK2) [%],%Inh (DAPK3) [%],%Inh (DCAMKL1) [%],%Inh (DCAMKL2) [%],%Inh (DCAMKL3) [%],%Inh (DDR1) [%],%Inh (DDR2) [%],%Inh (DLK) [%],%Inh (DMPK2) [%],%Inh (DMPK) [%],%Inh (DRAK1) [%],%Inh (DRAK2) [%],%Inh (DYRK1A) [%],%Inh (DYRK1B) [%],%Inh (DYRK2) [%],%Inh (EGFR) [%]
O=C(NCCCN1CCCC1=O)c1cnc(NCc2cc(Cl)ccc2Cl)nc1NC1CCNCC1,0,7,5,14,0,0,17,12,0,0,0,0,0,0,0,16,0,0,0,20
CSc1nn2c(=O)cc(N3CCOCC3)nc2n1Cc1cccc(Cl)c1Cl [GSK2347225],5,33,0,14,5,24,29,0,3,17,0,100,16,12,4,0,19,23,8,39
FC(F)(F)c1ccc(-c2nn3ncccc3c2-c2ccnc(Nc3cccc(C(F)(F)F)c3)n2)cc1 [GW828205],0,0,0,0,0,1,34,0,22,86,25,7,0,7,0,18,0,41,31,11
CC(=O)Nc1n[nH]c2ncc(-c3ccccc3)cc12 [SB-548492],20,25,38,100,1,0,36,15,0,0,11,0,0,0,20,0,32,0,24,3
O=C(Nc1ccccc1)Nc1ccc(Oc2ccc3nccn3n2)cc1,0,0,100,0,1,0,9,10,59,98.6,100,18,0,6,0,0,0,30,70,23
Cl.c1ccc(Cn2ncc3cc(Nc4ncnc5ccccc45)ccc32)cc1 [GW273749],4,13,0,5,0,4,9,0,0,3,0,12,61,0,79,0,16,8,16,100
Cc1cccc(-c2nc(Nc3ccc4[nH]nnc4c3)c3ccccc3n2)n1 [GW867587],80,45,10,0,0,0,0,0,0,0,37,0,0,0,0,0,0,0,26,0
Cl.Cl.c1ccc(-c2cc3ccncc3cc2OC2CCNCC2)cc1 [GSK1122999],0,27,0,93.5,66,98.8,19,0,30,9,0,31,18,0,21,0,13,15,21,23
CN1c2ccc(-c3ccc(C(=O)NCCO)cc3)cc2-c2[nH]ncc2S1(=O)=O,25,47,0,32,36,31,26,12,2,0,0,29,7,0,24,29,47,49,31,0
C[C@H]1CC[C@@H](C(=O)Nc2ccccc2)CN1c1cc(-c2ccc3c(N)n[nH]c3c2)nc(N)n1 [GSK2283293],12,0,0,7,0,0,23,0,8,0,5,25,11,0,97.9,64,17,0,7,30
Nc1nc(-c2ccccn2)c(-c2ccnc3ccccc23)s1 [GW548057],0,17,0,11,13,31,23,11,6,0,33,45,10,0,0,3,1,0,9,16
FC(F)(F)c1cc(Nc2nccc(-c3c(-c4ccc(Cl)cc4)nn4ncccc34)n2)ccc1Cl [GW829351],0,11,14,0,0,12,0,0,0,78,30,0,19,0,0,0,0,0,0,24
Nc1nccc2scc(-c3ccc4c(c3)CCN4C(=O)Cc3cc(F)ccc3F)c12 [GSK2587663],0,7,0,27,2,7,14,8,11,10,1,21,13,0,3,5,0,12,5,21
COc1cc2ncnc(Nc3ccc(OCc4ccccc4Br)c(Cl)c3)c2cc1OC.Cl [GI261590],0,0,0,0,0,17,14,0,21,0,18,3,7,0,9,0,10,0,0,99.9
COc1cc2c(Nc3cccc(NC(=O)c4ccccc4)c3)ncnc2cc1OCCCN1CCOCC1 [GSK223810],6,22,0,0,15,28,0,14,16,12,16,13,0,0,11,0,0,15,33,87

# From publication PMC5540273 (PLoS ONE, 2017)
